Assay results taken from PubChem BioAssay AID1159580 (chemical genetic matrix, 2015).
Values joined by “and” are separate entries in the source; they are usually repeats but may differ in a detail not shown here. Identical values can stand only once. Out of some 5,500 compounds screened, about 2,000 (36%) were called active. Roughly 18% stayed inconclusive and do not appear here. Cut-off read from the data, not from the text of the source: active = normalized growth mostly below about 0.91 (no sharp cut-off); inconclusive = no clear call, values can overlap the other calls; inactive = mostly above about 0.92. The list shows a part of the results.

Assay: chemical genetic growth profiling, strain panel (AID 1159580);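 note: tested at 20 µM; growth read once vehicle control cultures reached saturation at 30 °C; 1 = growth at the plate median or of vehicle wells; lower values mean less growth of the strain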
Conditions: S. cerevisiae deletion strains, growth OD

Measured: normalized growth

CN(C)CCN(Cc1cccs1)c1ccccn1
inactive: locus YAL021C, strain ccr4, stronger effect = lower value 1 | locus YAL026C, strain drs2, stronger effect = lower value 1.01 | locus YAL030W, strain snc1, stronger effect = lower value 1 | locus YAL040C, strain CLN3, stronger effect = lower value 1.02 | locus YBL061C, strain skt5, stronger effect = lower value 1 | locus YBR009C, strain hhf1, stronger effect = lower value 0.996 | locus YBR021W, strain FUR4, stronger effect = lower value 1.01 | locus YBR023C, strain chs3, stronger effect = lower value 1.01 | locus YBR171W, strain sec66, stronger effect = lower value 1.01 | locus YBR229C, strain ROT2, stronger effect = lower value 1 | locus YBR231C, strain swc5, stronger effect = lower value 1.01 | locus YBR279W, strain paf1, stronger effect = lower value 1 | locus YCL011C, strain gbp2, stronger effect = lower value 1.01 | locus YCL016C, strain dcc1, stronger effect = lower value 1.01 | locus YCL029C, strain bik1, stronger effect = lower value 1.02 | locus YCL061C, strain MRC1 (second series), stronger effect = lower value 1.01 | locus YCL061C, strain MRC1, stronger effect = lower value 1.01 | locus YCL069W, strain vba3, stronger effect = lower value 1.01 | locus YCR088W, strain abp1, stronger effect = lower value 1.01 | locus YDL005C, strain med2, stronger effect = lower value 1.01 | locus YDL035C, strain GPR1, stronger effect = lower value 1 | locus YDL040C, strain nat1, stronger effect = lower value 1.01 | locus YDL074C, strain BRE1, stronger effect = lower value 0.974 | locus YDL101C, strain DUN1, stronger effect = lower value 0.99 | locus YDL134C, strain PPH21, stronger effect = lower value 1.02 | locus YDL185W, strain tfp1, stronger effect = lower value 1.02 | locus YDL192W, strain arf1, stronger effect = lower value 1.01 | locus YDR001C, strain nth1, stronger effect = lower value 1.01 | locus YDR069C, strain doa4, stronger effect = lower value 1 | locus YDR101C, strain arx1, stronger effect = lower value 0.957 | locus YDR137W, strain rgp1, stronger effect = lower value 1.03 | locus YDR150W, strain NUM1, stronger effect = lower value 1.02 | locus YDR159W, strain sac3, stronger effect = lower value 1.01 | locus YDR162C, strain NBP2, stronger effect = lower value 1.01 | locus YDR195W, strain ref2 0.999 | locus YDR297W, strain sur2, stronger effect = lower value 0.999 | locus YDR318W, strain mcm21, stronger effect = lower value 1.02 | locus YDR334W, strain swr1, stronger effect = lower value 1.02 | locus YDR335W, strain msn5, stronger effect = lower value 1.01 | locus YDR363W, strain ESC2, stronger effect = lower value 0.986 | locus YDR388W, stronger effect = lower value 1.02 | locus YDR392W, strain spt3, stronger effect = lower value 1.01 | locus YDR502C, strain sam2, stronger effect = lower value 1 | locus YEL003W, strain gim4, stronger effect = lower value 1.01 | locus YEL037C, strain rad23, stronger effect = lower value 1.01 | locus YEL061C, strain CIN8 (second series), stronger effect = lower value 1.01 | locus YEL061C, strain CIN8, stronger effect = lower value 1 | locus YER002W, strain NOP16, stronger effect = lower value 1.01 | locus YER015W, strain faa2, stronger effect = lower value 1 | locus YER016W, strain bim1, stronger effect = lower value 1.01 | locus YER110C, stronger effect = lower value 1.01 | locus YER111C, strain swi4, stronger effect = lower value 1.02 | locus YER155C, strain BEM2 (second series), stronger effect = lower value 1.01 | locus YER155C, strain BEM2, stronger effect = lower value 1.01 | locus YER167W, strain BCK2, stronger effect = lower value 1.01 | locus YFR010W, strain ubp6, stronger effect = lower value 1.01 | locus YGL078C, strain dbp3, stronger effect = lower value 1.01 | locus YGL086W, strain mad1, stronger effect = lower value 0.982 | locus YGL167C, strain pmr1, stronger effect = lower value 1.01 | locus YGL173C, strain kem1, stronger effect = lower value 1.01 | locus YGL227W, strain vid30, stronger effect = lower value 1.01 | locus YGL240W, strain doc1, stronger effect = lower value 1.02 | locus YGL248W, strain PDE1, stronger effect = lower value 0.993 | locus YGL253W, strain hxk2, stronger effect = lower value 1.02 | locus YGR078C, strain PAC10, stronger effect = lower value 1.01 | locus YGR135W, strain pre9, stronger effect = lower value 1.05 | locus YGR229C, strain SMI1, stronger effect = lower value 0.996 | locus YGR252W, strain gcn5, stronger effect = lower value 1.07 | locus YHR013C, strain ard1, stronger effect = lower value 0.993 | locus YHR027C, strain rpn1, stronger effect = lower value 1 | locus YHR030C, strain SLT2, stronger effect = lower value 1.01 and 0.934 | locus YHR079C, strain IRE1 (second series), stronger effect = lower value 1.01 | locus YHR079C, strain IRE1, stronger effect = lower value 0.98 | locus YHR094C, strain hxt1, stronger effect = lower value 1.01 | locus YHR129C, strain ARP1, stronger effect = lower value 1.01 | locus YHR142W, strain chs7, stronger effect = lower value 1.01 | locus YHR200W, strain rpn10, stronger effect = lower value 1.01 | locus YIL066C, strain RNR3, stronger effect = lower value 1.01 | locus YIL073C, strain SPO22, stronger effect = lower value 1.07 | locus YIL125W, strain kgd1, stronger effect = lower value 0.993 | locus YIR030C, strain dcg1, stronger effect = lower value 1.01 | locus YJL092W, strain hpr5, stronger effect = lower value 1 | locus YJL095W, strain BCK1 (second series), stronger effect = lower value 1.01 | locus YJL095W, strain BCK1, stronger effect = lower value 0.993 and 0.95 | locus YJL115W, strain asf1, stronger effect = lower value 1.03 | locus YJL129C, strain trk1, stronger effect = lower value 1 | locus YJL134W, strain LCB3, stronger effect = lower value 1.01 | locus YJL154C, strain vps35, stronger effect = lower value 1.01 | locus YJL164C, strain tpk1, stronger effect = lower value 1 | locus YJL166W, strain qcr8, stronger effect = lower value 1 | locus YJL168C, strain set2, stronger effect = lower value 1.01 | locus YJL187C, strain SWE1 (second series), stronger effect = lower value 0.998 | locus YJL187C, strain SWE1, stronger effect = lower value 1 | locus YJR043C, strain POL32, stronger effect = lower value 1.01
